SKBR3 24h inh = SK-BR-3 proliferation inhibitors; SK-BR-3 viability, CellTiter-Glo ATP luminescence, 24 h; active compounds read low; viability, % at 10 µM; hit rate 0.47% among 41,000;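 active = viability at or below the median of all test compounds minus 3 SD, in both replicates if run twice, cut at about 45% in these data; inconclusive = duplicate replicates that disagree with each other; inactive = viability above that cutoff in every replicate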;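 also: 100% = median untreated cell wells and 0% = median positive control drug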
CatS inh = inhibitors of human cathepsin S; P25774; recombinant cathepsin S, AMC dipeptide fluorescence, pooled mixtures; inhibition, %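 (tested at 5 µM per compound within 10-compound mixtures)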; hit rate 0.06% among 62,000; in the data active = inhibition above about 32%, passing the limit was not always enough; inconclusive = no clear call, values can overlap the other calls;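 also: 0% = enzyme without compound and 100% = blank without enzyme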
Target sequence (P25774 115-331 limits assumed): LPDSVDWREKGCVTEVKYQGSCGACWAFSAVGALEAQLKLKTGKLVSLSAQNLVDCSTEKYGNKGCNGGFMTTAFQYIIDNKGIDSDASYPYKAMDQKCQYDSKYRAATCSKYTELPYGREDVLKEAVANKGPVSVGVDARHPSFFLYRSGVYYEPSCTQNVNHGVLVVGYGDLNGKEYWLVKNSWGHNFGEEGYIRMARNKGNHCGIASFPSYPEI
CatB inh = blocks human cathepsin B protease activity; inhibition, %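 (tested at 10 µM)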; purified cathepsin B, fluorogenic substrate, fluorescence; P07858; AID 453; hit rate 0.1% among 63,000; in the data active = inhibition above about 21%;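 also: 0% = enzyme with no compound and 100% = no enzyme blank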
HER2 expr 66K = lowers expression of human Her2 kinase; P04626; SKBR-3 HER2 protein level, AlphaScreen, 18-24 h; active compounds read low; HER2 level % of control, % at 10 µM; hit rate 0.69% among 65,000;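 active = HER2 level under 5% of the carrier-only control; inconclusive = no clear call, values can overlap the other calls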;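 also: 100% = DMSO carrier and 0% = 500 nM PU-H71 HSP90 inhibitor; lower value means stronger loss of Her2 protein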
CatB mixtures = human cathepsin B inhibition by mixtures; Purified cathepsin B, AMC dipeptide fluorescence, compound mixtures; hit rate 0.06% among 62,000; inhibition, %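 (ten-compound pools at 5 µM per compound and 50 µM total)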; P07858; in the data active = inhibition above about 22%, passing the limit was not always enough; inconclusive = no clear call, values can overlap the other calls;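 also: 0% = enzyme without compound and 100% = no enzyme blank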
CatL block = inhibitors of human cathepsin L. P07711. purified cathepsin L, fluorogenic substrate, fluorescence. inhibition, %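 (tested at 10 µM)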. hit rate 0.17% among 58,000. AID 460; in the data active = inhibition above about 45%;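 also: 0% = enzyme with no compound and 100% = no enzyme blank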
Target sequence (P07711 114-288 limits assumed): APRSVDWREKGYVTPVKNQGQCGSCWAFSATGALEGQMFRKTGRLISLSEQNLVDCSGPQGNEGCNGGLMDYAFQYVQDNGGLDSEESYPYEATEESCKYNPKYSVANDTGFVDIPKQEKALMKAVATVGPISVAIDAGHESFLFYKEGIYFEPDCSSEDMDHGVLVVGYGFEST
Target sequence (P07711 292-333 limits assumed): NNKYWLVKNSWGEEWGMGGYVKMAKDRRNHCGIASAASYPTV
Numbers without * were called inactive; ? = inconclusive; nt = no result given. Rows were chosen to be rich in hits. Some 1.1% of all compounds tested hit in one or more screens of this group.

SMILES | SKBR3 24h inh | CatS inh | CatB inh | HER2 expr 66K | CatB mixtures | CatL block
Clc1ccccc1OCCCCn1ccnc1 | nt | 8 | 3 | 104 | -8 | 0
CCOc1ccc(CNc2ccc3c(c2)ncn3C)cc1 | 82 | 5 | 9 | -17* | 4 | -3
CCOc1ccc(-c2noc(-c3ccncc3)n2)cc1OCC | 109 | -10 | -3 | 110 | 5 | -1
CS(=O)(=O)c1sc2nc(-c3cccs3)cc(-c3ccccc3)c2c1N | 77 | -8 | 2 | 92 | -5 | -9
COc1ccc(C2CC(c3ccc(Br)cc3)Nc3nc(N)nn32)cc1 (stereo unspecified) | 103 | 4 | 0 | 93 | 1 | -2
Cc1nnc2n(Cc3ccccc3)c(=O)c3c4c(sc3n12)COC(C)(C)C4 | 68 | 2 | -3 | 90 | 4 | -3
CCOCCCN(C(=O)Nc1ccc(CC)cc1)C1CCN(C(C)=O)CC1 | nt | 7 | 2 | 85 | 5 | -7
COC(=O)CC1=C(C(=O)OC)C(c2ccc3c(c2Cl)OCO3)C(C#N)=C(N)O1 (stereo unspecified) | 82 | -2 | 1 | -22* | 4 | 5
CS(=O)(=O)c1ccc(Cl)c(NC(=O)COC(=O)CNC(=O)c2ccc(Br)o2)c1 | nt | -1 | 2 | -22* | -1 | -6
CCCCn1c2nc3ccccc3nc2c2c(=N)oc(C)nc21 | 92 | 0 | -3 | 79 | 0 | -58
O=C(Cn1cnc2ccccc2c1=O)NCC(=O)N1CCN(c2ccccn2)CC1 | nt | 0 | 3 | 109 | 1 | -6
CCOc1ccc(-c2nnn(CC(=O)Nc3cc(OC)ccc3OC)n2)cc1OCC | 88 | 8 | 2 | 90 | 2 | 25
CCOc1ccccc1NC(=O)Cn1nnc(-c2ccc(OCC)c(OCC)c2)n1 | 97 | 12 | -2 | -20* | 0 | nt
COc1cc(NS(=O)(=O)c2ccc(C)cc2)c2ncccc2c1 | 77 | -3 | -1 | -5.2* | -8 | -1
Cc1cccc(C)c1NC(=O)CSCC(=O)c1ccc(O)c(O)c1 | 90 | nt | -6 | 52 | nt | -4
COc1ccc(OCCn2c(=N)n(CCO)c3ccccc32)cc1 | 90 | 2 | 0 | 80 | 0 | 26
Oc1ccc2ccccc2c1C=NCc1cn2ccsc2n1 | nt | 0 | 2 | -11* | -1 | -3
Cc1cc(C)c2cc(CN(Cc3ccco3)C(=O)NCc3ccccc3)c(=O)[nH]c2c1 | 37* | -2 | 5 | 67 | 1 | nt
COC(=O)c1ccc(-c2sc3nc(N4CCOCC4)c4c(c3c2N)CC(C)(C)OC4)o1 | 34* | nt | 2 | 22 | nt | -48
CCOc1ccc(NC(=O)CSC(N)=O)cc1 | nt | 6 | 6 | 108 | 3 | -5
O=C(c1cc2ccccc2o1)c1cccs1 | 92 | -3 | 1 | 59 | 6 | -3
O=C(O)C1=C(C(=O)N2CCN(C(=O)c3ccco3)CC2)CCCC1 | 97 | -2 | 0 | 111 | -1 | 11
CC(C)C(=O)N(Cc1cc2ccccc2[nH]c1=O)C(C)(C)C | 95 | 10 | -2 | -27* | 3 | -2
Cc1[nH]c(C(=O)N2CCCCC2)c(C)c1C(=O)NC1CCCCC1 | nt | -7 | 1 | 100 | -6 | -21
Cc1cc(C)cc(N(CC(=O)Nc2cccc(C)n2)S(=O)(=O)c2c(C)noc2C)c1 | nt | 10 | -4 | 97 | -1 | 29
SMILES | SKBR3 24h inh | CatS inh | CatB inh | HER2 expr 66K | CatB mixtures | CatL block
CN1CCN(S(=O)(=O)c2ccc(Br)s2)CC1 | 53 | 9 | 3 | 148 | 1 | 97*
O=C1CC(c2ccco2)Cc2nc(N3CCc4ccccc4C3)ncc21 (stereo unspecified) | 67 | -6 | 21* | 64 | 4 | 14
CCOc1ccc(-c2nnn(CC(=O)c3cc(OC)ccc3OC)n2)cc1 | 91 | -5 | -4 | -14* | -4 | -5
Nc1ncc2c(n1)CC(c1ccco1)CC2=O (stereo unspecified) | nt | 2 | -1 | 114 | 2 | 3
CCOC(=O)c1c(C)[nH]c(C(=O)OC/C(O)=C(\C#N)c2nc3ccccc3[nH]2)c1C | nt | 16 | 1 | -3.7* | 6 | 3
CC(C)OCCCNC(=O)C1CCC(=O)N1C(C)C (stereo unspecified) | nt | -3 | 0 | 96 | 5 | -3
CC(=O)c1c(C)nc(-c2ccc3c(c2)OCO3)n1O | 76 | 2 | -3 | 78 | -5 | 8
CCCCC(CC)Cn1c2nc3ccccc3nc2c2c(=N)oc(C)nc21 (stereo unspecified) | 38* | -3 | -2 | 0.9* | -8 | -18

Screening results: PubChem, several laboratories
